# Data: PubChem BioAssay (Tox21)
# Inconclusive results are not listed. The source made the active and inactive calls. Calls come from the whole dose curve; as a rule, active = well fitted cell-killing curve with a large enough effect in the repeat runs; inconclusive = weak or mixed curves; inactive = flat fitted curve, though single readings scatter.
# Assay: qHTS RealTime-Glo MT Cell Viability Assay in HepG2 cells - 8 hour (AID 1224873); note: nearly all actives have a fitted effect of over 55% in size
# Settings: RealTime-Glo luminescence; series mostly up to 76.8 µM; viability change, negative = cytotoxic: at the top concentration
# Excerpt: National Center for Advancing Translational Sciences [NCATS]
# NIH Chemical Genomics Center [NCGC]
# U.S. Environmental Protection Agency [EPA]
# National Institutes of Environmental Health Sciences [NIEHS]
# National Toxicology Program [NTP]
# U.S. Food and Drug Administration [FDA]
# Measure of cell viability is critical in the cell-base assay. Analysis of cell viability is necessary for the characterization of cell responses to cytotoxic drugs and environmental stress. A RealTime-Glo MT Cell Viability Assay to monitor cell viability in real time of continues cell culture during 40 hours of compound treatment was used to screen Tox21 10K library compounds in HepG2 cells. The RealTime-Glo MT Cell Viability Assay is a nonlytic, homogeneous, bioluminescent method to measure cell viability in real time using a simple, plate-based method. The assay involves adding NanoLuc luciferase and a cell-permeant prosubstrate to cells in culture. Viable cells reduce the proprietary prosubstrate to generate a substrate for NanoLuc luciferase. This substrate diffuses from cells into the surrounding culture medium, where it is rapidly used by the NanoLuc Enzyme to produce a luminescent signal. The signal correlates with the number of viable cells, making the assay well suited for cytotoxicity studies.
# Tox21 Assay Protocol Summary:
# The mixture of HepG2 cell suspension and reagents were dispensed at 600cells/6 ul/well in 1536-well tissue culture treated black solid bottom plates using a Multidrop dispenser. After the assay plates were incubated at a 37 C/5% CO2 incubator for 5 hours, 23 nL of compounds dissolved in DMSO, positive and negative controls was transferred to the assay plate by a pintool work station. The plates were incubated at 37 C for 40 hours. The luminescence intensity were measured at 0h, 8h, 16h, 24h, 32h and 40h time points using ViewLux plate reader during compound treatment.
# % is set by controls: 0 for no effect and ±100 for the full control effect.
row,SMILES,"viability change, negative = cytotoxic"
1,CC/C=C\CCCCO,5.74% (inactive)
2,Cc1cc(C)cc(OCC2CNC(=O)O2)c1 (stereo not given),7.99% [at 35.3 µM] (inactive)
3,CCCCCCCCCCCCCCC,2.09% (inactive)
4,CCC(=O)c1cccc(Cl)c1,-7.17% (inactive)
5,CC(=O)O[C@H](CC(=O)[O-])C[N+](C)(C)C,0.384% (inactive)
6,CC(C)c1ccc2oc3nc(N)c(C(=O)O)cc3c(=O)c2c1,-0.179% [at 35.3 µM] (inactive)
7,CC(=O)CCc1ccc(O)cc1,-0.355% (inactive)
8,CCC(C)(C)C1CCC(OC)CC1 (stereo not given),4.22% (inactive)
9,NC(=O)c1ncn([C@@H]2O[C@H](CO)[C@@H](O)[C@H]2O)c1N,2.13% [at 35.3 µM] (inactive)
10,C1CCCCCCCCCCC1,-9.68% [at 15.8 µM] (inactive)
11,Cn1cnc2c(=O)[nH]c(N)nc21,2.79% (inactive)
12,CC(C)[C@H](N)C(=O)OCCOCn1cnc2c(=O)[nH]c(N)nc21,7.71% [at 35.3 µM] (inactive)
13,CCCc1ccccc1O,2.33% (inactive)
14,Fc1ccccc1-c1ccccc1,0.267% (inactive)
15,CC1=CCC2C(C1)C2(C)C (stereo not given),2.02% (inactive)
16,COc1cc(O)cc(O)c1,4.75% [at 35.3 µM] (inactive)
17,CC(C)=CCC/C(C)=C/C(=O)O,4.79% (inactive)
18,C#CC(C)(O)CC(C)C (stereo not given),2.65% (inactive)
19,CCO[Si](CCCN=C=O)(OCC)OCC,1.17% (inactive)
20,Oc1cc(O)c2c(c1)O[C@H](c1ccc(O)c(O)c1)[C@H](O)C2,-0.871% [at 35.3 µM] (inactive)

row,SMILES,"viability change, negative = cytotoxic"
1,O=C(O)c1ccc[n+]([O-])c1,2.73% [at 35.3 µM] (inactive)
2,CCCCCCOC(=O)c1ccccc1O,-7.71% (inactive)
3,CO,-12.9% (inactive)
4,CCCCCCC(=O)OCC,-8.68% (inactive)
5,CC(C)COC(=O)C(C)C,2.92% (inactive)
6,O=c1[nH]c(=O)n([C@H]2O[C@H](CO)[C@@H](O)[C@@H]2O)cc1/C=C\Br,0.351% [at 35.3 µM] (inactive)
7,Nc1[nH]c(=O)ncc1F,-0.349% [at 35.3 µM] (inactive)
8,c1ccc(SCCSc2ccccc2)cc1,1.91% (inactive)
9,CCCCCN(CCCCC)C(=O)C(CCC(=O)O)NC(=O)c1ccc(Cl)c(Cl)c1 (stereo not given),1.08% [at 35.3 µM] (inactive)
10,COc1ccc(N=[N+]([O-])c2ccc(OC)cc2)cc1,-8.21% (inactive)
11,C=CCn1c(=O)n([C@@H]2O[C@H](CO)[C@@H](O)[C@H]2O)c2nc(N)[nH]c(=O)c21,3.15% [at 35.3 µM] (inactive)
12,CCCOc1ccccc1-c1nc2n[nH]nc2c(=O)[nH]1,-2.68% [at 35.3 µM] (inactive)
13,NC(CS)C(=O)O (stereo not given),-0.574% [at 35.3 µM] (inactive)
14,C=C(C)C(=O)NCCC[N+](C)(C)C,2.21% (inactive)
15,N[C@@H](CS)C(=O)O,0.526% (inactive)
16,CCCCCC[C@@H](CCC)C(=O)O,5.07% [at 35.3 µM] (inactive)
17,CC(C)CCCCCCN,1.62% (inactive)
18,CCCCC1CCCCC(=O)O1 (stereo not given),-5.29% (inactive)
19,C[N+](C)(C)CC[N+]1(C)Cc2c(Cl)c(Cl)c(Cl)c(Cl)c2C1,4.25% [at 35.3 µM] (inactive)
20,COCCOC(=O)CC#N,3.6% (inactive)
